Reference: paper PMC4336329 (PLoS ONE, 2015)
Hit rate of the full screen: of about 310,000 compounds, about 14,000 (4.5%) showed an effect of 50% or more. The effect is printed as a negative number. The full list was thinned out, with strong results kept by preference.

target: human ether-à-go-go-related gene (hERG) potassium channel (human, UniProt Q12809); assay: primary screen, population patch clamp on CHO cells stably expressing hERG; higher = less effect of the substance
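Further: peak tail current of the secondary pulse compared with the same well before compound.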

Sequence of human ether-à-go-go-related gene (hERG) potassium channel (Q12809 whole entry, looked up): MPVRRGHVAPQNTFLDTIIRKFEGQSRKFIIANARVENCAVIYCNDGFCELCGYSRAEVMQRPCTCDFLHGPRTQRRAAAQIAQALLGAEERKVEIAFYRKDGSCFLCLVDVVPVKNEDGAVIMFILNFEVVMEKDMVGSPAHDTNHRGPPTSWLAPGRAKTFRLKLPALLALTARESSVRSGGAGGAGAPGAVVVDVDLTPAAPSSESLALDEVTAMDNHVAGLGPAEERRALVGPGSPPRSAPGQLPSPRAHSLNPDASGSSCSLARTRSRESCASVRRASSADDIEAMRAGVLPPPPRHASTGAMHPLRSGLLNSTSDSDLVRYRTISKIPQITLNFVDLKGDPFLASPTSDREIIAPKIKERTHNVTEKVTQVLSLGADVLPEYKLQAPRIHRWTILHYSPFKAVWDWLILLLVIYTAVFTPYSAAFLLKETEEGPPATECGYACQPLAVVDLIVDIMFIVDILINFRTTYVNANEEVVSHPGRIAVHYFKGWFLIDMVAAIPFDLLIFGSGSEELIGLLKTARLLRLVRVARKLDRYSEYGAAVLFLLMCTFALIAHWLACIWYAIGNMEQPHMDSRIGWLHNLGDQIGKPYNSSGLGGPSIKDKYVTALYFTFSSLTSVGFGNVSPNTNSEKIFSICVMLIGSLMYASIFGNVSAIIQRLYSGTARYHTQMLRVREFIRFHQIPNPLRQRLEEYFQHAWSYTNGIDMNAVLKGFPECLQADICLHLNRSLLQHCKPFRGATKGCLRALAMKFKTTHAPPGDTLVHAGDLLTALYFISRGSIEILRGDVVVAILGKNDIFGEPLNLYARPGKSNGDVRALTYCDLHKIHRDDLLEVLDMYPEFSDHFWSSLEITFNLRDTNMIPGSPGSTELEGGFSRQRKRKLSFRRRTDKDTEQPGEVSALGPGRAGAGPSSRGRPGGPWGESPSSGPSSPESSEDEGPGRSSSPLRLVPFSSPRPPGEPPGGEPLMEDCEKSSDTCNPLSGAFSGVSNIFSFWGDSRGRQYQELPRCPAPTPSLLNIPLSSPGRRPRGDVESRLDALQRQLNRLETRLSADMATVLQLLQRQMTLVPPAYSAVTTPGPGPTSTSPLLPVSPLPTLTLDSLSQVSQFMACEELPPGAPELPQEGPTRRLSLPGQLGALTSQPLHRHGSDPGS

Row | SMILES | hERG current change (%, negative = inhibition) at 10uM [%]
1 | CS(=O)(=O)Nc1ccc(C(=O)NC2CCCCC2)cc1 | -0.845
2 | COc1ccc(C(=O)N(C)C2CCCN(Cc3ccccc3F)C2)cc1OC (stereo not shown) | 11.1
3 | O=C1CCN(Cc2ccccc2)CCN1CCOc1ccccc1 | -10.4
4 | Cc1ccc2c(Cl)c(C(=O)NCc3cccnc3)sc2c1 | -46.4
5 | CCOc1cc(CNC(CC)CO)ccc1OCC(=O)Nc1cccc(C(F)(F)F)c1 (stereo not shown) | -68.3
6 | Cc1nn(C2CCS(=O)(=O)C2)c(Cl)c1/C=C/C(=O)OCC(=O)c1cc(C)n(-c2ccc(F)cc2)c1C (stereo not shown) | 4.11
7 | CCOC(=O)N1CCC(NC(=O)c2cc(COc3ccc(F)cc3Cl)on2)CC1 | -0.672
8 | Cc1cccc(NC(=O)CNC(=O)CN2CCN(C)CC2)c1C | 7.6
9 | CCOc1ccccc1NC(=O)CSc1nnc2ccc(-c3ccncc3)nn12 | -54.3
10 | C=CCN(CC=C)CCCOc1ccccc1C(=O)OC.O=C(O)C(=O)O | -72.4
11 | COc1cc(CNCCO)cc(Br)c1OCc1cccs1.Cl | -8.81
12 | Cc1cc(NC(=O)CSCC(=O)Nc2ccccc2Oc2ccccc2)no1 | -8.79
13 | O=C(NCCN1CCN(C(=O)c2ccc([N+](=O)[O-])cc2)CC1)C(=O)Nc1ccc(F)cc1 | -76.8
14 | CC1CCC2C(=O)N(c3ccccc3OC(=O)c3ccccc3F)C(=O)C2C1 (stereo not shown) | -10.3
15 | COc1ccc(C2c3ccc4ccccc4c3Oc3ncn(CCO)c(=N)c32)cc1OC (stereo not shown) | -45.7
16 | CN(C)CCCN(C(=O)c1ccc(S(=O)(=O)N2CCCCCC2)cc1)c1nc2ccc(F)cc2s1.Cl | -73.1
17 | CCCCc1ccc(N/C(N)=N/c2nc(C)cc(C)n2)cc1 | -70.1
18 | COc1ccc2oc(C(=O)OCC(=O)NC3CC3)c(C)c2c1 | 11
19 | CCCCCCC(=O)Nc1c2c(nc3ccccc13)N(C)CC2 | -68
20 | O=C(NC(Cc1c[nH]c2ccccc12)C(=O)O)/C(=C\c1ccccc1)NC(=O)c1ccccc1 (stereo not shown) | 9.54
21 | CCCCCc1nnc(NC(=O)C2CCCO2)s1 (stereo not shown) | -1.64

Row | SMILES | hERG current change (%, negative = inhibition) at 10uM [%]
22 | CC(C)(C)C(=O)Cn1ncc(N2CCOCC2)c(Br)c1=O | -0.203
23 | COc1ccc(NC(=S)N2CCC(C(=O)c3ccc(C)cc3)CC2)c(OC)c1 | 24.7
24 | O=C(Cn1cnc2c(oc3ccccc32)c1=O)c1ccccc1 | 2.38
25 | COc1ccc(N2CCN(C(=O)c3cc(C)oc3C)CC2)cc1 | 12.7
26 | CCN(CC)CCN(C(=O)C1=COCCO1)c1nc2c(OC)ccc(OC)c2s1.Cl | -78.3
27 | CCCCCCCNC(=O)C1(CC2CC(c3cccc(Br)c3)=NO2)CCN(C(=O)OC(C)(C)C)CC1 (stereo not shown) | 3.88
28 | COc1ccccc1N1CCN(c2cnccn2)CC1 | -2.25
29 | COc1ccc(C(=O)/C=C/NCc2ccc(F)cc2)cc1OC | -65
30 | COC(=O)C1=C(C)N(Cc2ccccc2)C(=S)N[C@H]1c1ccccc1 | -2.64
31 | Cc1c(C(=O)N2CCN(Cc3ccc4c(c3)OCO4)CC2)sc2ncnc(N3CCN(c4ccccc4)CC3)c12 | 7.82
32 | Clc1cccc(N2CCN(Cc3nc(-c4ccccc4)no3)CC2)c1 | -12
33 | Cc1cc2nnc(SCC(=O)Nc3cc(S(=O)(=O)N4CCOCC4)ccc3Cl)n2c2ccccc12 | -20.5
34 | CCOc1ccccc1NC(=O)CSc1nnc2ccc(-c3ccccn3)nn12 | 2.41
35 | COC(=O)c1ccc(NC(=O)COC(=O)C2CCC2)cc1 | 4.03
36 | O=C1CC2(CCN(C(=O)c3ccc(Cl)cc3)CC2)Oc2ccccc21 | -87.8
37 | Cn1c(-c2ccc(F)cc2)cnc1NCc1ccc(F)cc1 | -40.7
38 | CC12CCC(=O)N1C(C(=O)NCc1ccccc1Cl)CS2 (stereo not shown) | -9.42
39 | COc1ccc(NC(=O)CCC(=O)Nc2nnc(CC(C)C)s2)cc1Cl | 20
40 | Cc1cccc(C)c1NC(=O)C[n+]1cc(-c2ccccc2)n2c1CCC2.[Cl-] | 11.3
41 | Cn1c(CCN2CCCCC2)nc2cc(NC(=O)NC3CCCCC3)ccc21 | 0.766
42 | CCCCN(C)C(=O)CCC(=O)Nc1ccc2nc(N3CCN(C)CC3)cc(C)c2c1 | 11

Row | SMILES | hERG current change (%, negative = inhibition) at 10uM [%]
43 | CC1=NN(c2ccc(Cl)cc2)C(=O)C1 | 3.77
44 | CCOc1cc(N2CCOCC2)c(OCC)cc1NC(=O)CN1C(=O)NC2(CCCCC2)C1=O | -69.7
45 | Cc1oc2nc(SCC(=O)NC3CCCCC3)nc(N)c2c1C | -14.8
46 | COc1ccc(-n2c(-c3ccc(Br)cc3)c[n+]3c2CCCCC3)cc1.[Br-] | -80.3
47 | CN(CC(=O)Nc1ccc(S(=O)(=O)N2CCCC2)cc1)Cc1c(F)cccc1Cl | -7.41
48 | CC(C)c1cc(=O)n2[nH]c(SCc3ccccc3Cl)nc2n1 | 23.7
49 | Cc1ccc2c(c1)C(c1ccccc1)N(C(=O)c1cccc([N+](=O)[O-])c1)CC(=O)N2 (stereo not shown) | -55.6
50 | OCCC1CN(Cc2cnn(-c3ccccc3Cl)c2)CCN1Cc1ccsc1 (stereo not shown) | -11.7
51 | CC(C)C[C@@H](CSc1ccccc1)N1CCN(CC(C)C)CCC1=O | -75
52 | Cc1[nH]c(=O)[nH]c1C(=O)CCCCC(=O)OCC(=O)Nc1ccccn1 | 12.3
53 | c1ccc(OCCCn2nnc(-c3ccc(N4CCOCC4)cc3)n2)cc1 | 15.4
54 | CN1CCCN(C(=O)COc2cccc(C(F)(F)F)c2)CC1 | -0.603
55 | O=S(=O)(c1ccc(N2CCOCC2)c(Cl)c1)N1CCOCC1 | 15.5
56 | O=C(NCCN1C(=O)S/C(=C\c2cccs2)C1=O)c1ccc(=O)[nH]c1 | -15.5
57 | Cc1cccnc1NC(=O)Cn1c(=O)oc2ccccc21 | 23
58 | S=c1[nH]nc(Cc2ccccc2)n1Cc1ccco1 | -5.08
59 | CCc1ccccc1NC(=O)CN1CCN(C(=O)C2CCN(C(=O)/C=C/c3ccccc3)CC2)CC1 | -72.9
60 | CCOC(=O)C1(Cc2ccccc2C(F)(F)F)CCN(C(C)CSC)CC1 (stereo not shown) | -48.2
61 | CCn1c(Cc2cccs2)nnc1SCC(=O)NC1CC1 | -1.49
